PubChem BioAssay (Tox21)
Results filed as inconclusive are left out. A call without a number means that no potency is given here. Active and inactive are the calls of the source. Calls follow the shape of the full dose curve.

molecular target: Beta-2 adrenergic receptor (Homo sapiens) (UniProt P07550); test: Adrenergic beta2 receptor (ADRB2) small molecule agonists, cell-based qHTS assay (AID 1963593); settings: CHO-ADRB2 cells, cAMP HTRF, 30 min; series mostly up to 92.4 µM
From the text: National Center for Advancing Translational Sciences [NCATS]
Division of Preclinical Innovation [DPI]
U.S. Environmental Protection Agency [EPA]
National Institutes of Environmental Health Sciences [NIEHS]
National Toxicology Program [NTP]
U.S. Food and Drug Administration [FDA]
Beta adrenergic receptors (Beta-ARs) belong to the G-protein coupled receptor (GPCR) superfamily, includes three subtypes - beta1, beta2, and beta3. Beta1-AR is the predominant receptor subtype expressed in the heart, and beta2-AR is expressed in the kidney, lung, blood vessel and in the heart, and beta3 is found in the adipocytes. Beta1 and 2 ARs couple to Gs protein and elevate cyclic adenosine mono phosphate (cAMP), which activates protein kinase A and leads to the downstream signaling responsible for the physiological actions. Beta-AR agonists or antagonists are the most prescribed therapeutic agents for heart failure and asthma, and these were one of the first target receptors for the rational drug design. Tox21 10K compound library was screened using the cAMP-Gs dynamic assay (Cisbio Bioassays, Shelton, CT) to identify agonists/antagonists of the Gs-coupled human adrenergic, beta2 receptor (ADRB2) in the CHO-ADRB2 cell line (Codex BioSolutions, Inc. Gaithersburg, MD), which stably over-expresses ADRB2. The principle of cAMP-Gs dynamic assay is based on HTRF technology, which facilitates the fluorescence resonance energy transfer (FRET) between donor Europium cryptate and acceptor d2-labeled cAMP. The cAMP generated within cells competes with the red acceptor, d2-labled cAMP, for binding to the monoclonal anti-cAMP-cryptate (Europium donor). An increase in intracellular cAMP leads to the disruption of FRET signal, and the signal is inversely proportional to the cAMP concentration. Isoproterenol HCl (Sigma-Aldrich, St. Louis, MO) was used as a positive control in the screening.
Tox21 Assay Protocol Summary:
CHO-ADRB2 cells were dispensed at 1,000/well in 4uL assay medium into white/solid 1536-well plates (Greiner Bio-One North America Inc., Monroe, NC) using a Multidrop Combi dispenser (ThermoFisher Scientific, Waltham, MA). The assay plates were incubated at 37C and 5% CO2 for an overnight (18-20hr). Then positive control and test compounds dissolved in DMSO were transferred to the assay plates at 23nL using a Pintool station (Wako, San Diego, CA). Following the compound and positive control transfer, 1uL stimulation mix containing 100uM IBMX and 25uM Ro-20-1724 was added to each well of the assay plates using BioRAPTR Flying Reagent Dispenser (FRD, Beckman Coulter, Brea, CA). The assay plates were incubated at room temperature for 0.5hr. Then 2.5ul each d2-labled cAMP and anti-cAMP-cryptate solutions were added separately to each well of the assay plates using an FRD and the assay plates were incubated at room temperature for 1hr.

Chain of Beta-2 adrenergic receptor (Homo sapiens) (P07550 whole entry, looked up): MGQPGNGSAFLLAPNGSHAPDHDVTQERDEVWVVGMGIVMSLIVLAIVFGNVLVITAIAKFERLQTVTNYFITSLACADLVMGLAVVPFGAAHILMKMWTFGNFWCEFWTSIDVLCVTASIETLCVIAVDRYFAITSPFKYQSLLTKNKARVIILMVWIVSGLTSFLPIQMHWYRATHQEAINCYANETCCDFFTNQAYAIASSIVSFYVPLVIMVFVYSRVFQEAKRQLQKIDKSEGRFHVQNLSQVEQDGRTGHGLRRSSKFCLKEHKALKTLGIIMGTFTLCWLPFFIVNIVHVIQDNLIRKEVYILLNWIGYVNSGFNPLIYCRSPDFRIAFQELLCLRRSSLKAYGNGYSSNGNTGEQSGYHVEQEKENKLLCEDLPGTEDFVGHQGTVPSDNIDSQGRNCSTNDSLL

Structure (SMILES) | Potency
O=C(N[C@H](c1ccccc1)[C@@H]1CN2CCC1CC2)c1c(Cl)ccc(C(F)(F)F)c1Cl | inactive
COP(=S)(OC)Oc1nc(Cl)c(Cl)cc1Cl | inactive
NCCCNCCCN | inactive
CC(=O)C(Cl)C(=O)N(C)C (stereo not given) | inactive
O=C(Nc1ccc2[nH]ccc2c1)c1cc2cc(F)ccc2n1Cc1cccc(F)c1 | inactive
CCSCc1ccccc1OC(=O)NC | inactive
CC(C)(C)c1cc([N+](=O)[O-])cc(C(C)(C)C)c1O | inactive
BrCCCCCCBr | inactive
CCCCC(=O)Cl | inactive
O=C(O)C(Br)(Br)Br | inactive
O=C(O)C(Br)CBr (stereo not given) | inactive
COc1ccc(-c2ccccc2)cc1NNC(=O)OC(C)C | inactive
COP(=S)(OC)Oc1ccc([N+](=O)[O-])c(C)c1 | inactive
CN[C@@H](C)[C@H](O)c1ccccc1 | inactive
COP(=O)(OC)OC(Br)C(Cl)(Cl)Br (stereo not given) | inactive
CN(CCCC(O)c1cccnc1)N=O (stereo not given) | inactive
BrCCCCBr | inactive
C=CC(=O)N(C)C | inactive
CNC(=O)Oc1cccc(N=CN(C)C)c1 | inactive
CC[C@H](O)C(C[C@H](C)N(C)C)(c1ccccc1)c1ccccc1 | inactive

Structure (SMILES) | Potency
CCC1(c2ccccc2)C(=O)N(COC)C(=O)N(COC)C1=O | inactive
O=C(N[C@H]1CN2CCC1CC2)c1ccc2c(c1)OCCO2 | inactive
CNC(=O)O/N=C(/CSC)C(C)(C)C | inactive
COP(=O)(OC)SCn1c(=O)oc2cc(Cl)cnc21 | inactive
CCC[CH2][Sn]([CH2]CCC)([O]C(C)=O)[O]C(C)=O | inactive
O=C(O)[C@H](O)[C@@H](O)C(=O)O | inactive
O=S(=O)(C(Cl)(Cl)Cl)C(Cl)(Cl)Cl | inactive
COc1ccc([N+](=O)[O-])cc1O | inactive
NC(=O)CI | inactive
O=C(O)C(O)C(O)C(=O)O (stereo not given) | inactive
CC(C)(COCC1CO1)COCC1CO1 (stereo not given) | inactive
O.O.O.O=C([O-])[C@H]([O-])[C@@H]([O-])C(=O)[O-].O=C([O-])[C@H]([O-])[C@@H]([O-])C(=O)[O-].[K+].[K+].[Sb+3].[Sb+3] | inactive
CCCOCC(=Nc1ccc(Cl)cc1C(F)(F)F)n1ccnc1 | inactive
OC(Cn1cncn1)(c1ccc(F)cc1)c1ccccc1F (stereo not given) | inactive
CC(=O)OC(c1ccccc1)C(Cl)(Cl)Cl (stereo not given) | inactive
Cc1ccccc1C(=O)Nc1cccc(OC(C)C)c1 | inactive
CN(C)c1ccc(N=Nc2ccccc2)cc1 | inactive
c1cc[n+]2c(c1)-c1cccc[n+]1CC2 | inactive
O=C=Nc1ccc(Cl)cc1 | inactive
ClP(Cl)(Cl)(Cl)Cl | inactive
